Experimental data from PubChem BioAssay (NCI).
This is part of a sample that, as a whole, favours compounds with a hit. Of some 83,000 tested, about 20% had one in any assay.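 48-hour exposure, single concentration, 96-well plates; percent growth endpoint where 0 means no net growth. Active: below 10.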 Values without a mark were called inactive. Calls of active or inactive are those of the source.

Tested on: SK-MEL-2 melanoma
Assay: NCI-60 one-dose screen, 48 h (100 = growth as untreated, 0 = no growth, -100 = all killed)
Conditions: 10 µM unless noted
Method: Growth inhibition of the SK-MEL-2 human tumor cell line is measured as a screen for anti-cancer activity. Cells are grown in 96 well plates and exposed to the test compound for 48 hours. Compounds are tested at a single concentration, which is 10^-5 M for most compounds. The reported endpoint is percent growth (GI% or GIPRCNT), where numbers from 0 - 100% represent growth inhibition, and numbers from -100% - 0 represent cell death. For example, a value of 40 represents 60% growth inhibition. A value of 0 means no net growth occurred over the course of the experiment. A value of -40 indicates 40% of cells at the beginning of the experiment died by the end of the experiment. A value of -100 means all cells are dead at the end of the experiment.
NCI-60 Human Tumor Cell Lines Screen was performed using the standard one-dose NCI protocol, which is described in more detail at https://dtp.cancer.gov/discovery_development/nci-60/default.htm.
Compounds with GIPRCNT values below 10 were considered active. Activity score was based on GIPRCNT using the following formula: […]
Score is 0 for GIPRCNT values of 100 or above, 50 for GIPRCNT values of 0, and 100 for GIPRCNT values of -100.

| Compound | growth |
| --- | --- |
| CCNC(=O)Oc1ccc(/C(=C(\C)c2ccccc2)c2ccc(OCCCN(C)C)cc2)cc1 | 97.2% |
| CCOC(=O)[C@@H]1CCCN(S(=O)(=O)c2ccc(S(=O)(=O)N(CC)CC)c(F)c2)C1 | 62.6% |
| COC(=O)c1ccc2c(c1)[n+](=O)c(C(C)=O)c(C(F)(F)F)n2[O-] | -31.9% (active) |
| C#Cc1cccc(NC(=O)Nc2cccc(NC(=O)CCl)c2)c1 | 6.45% [8.25 µM] (active) |
| O=C(/C=C/c1c(-c2ccc(Cl)cc2)nn(-c2ccccc2)c1C(F)(F)F)c1ccc(Cl)cc1 | 89% |
| O=C(Nc1ccc(Cl)cc1)c1cc(NCc2cc(O)ccc2O)ccc1O | 78.8% |
| CN1CCN(c2ccc(NC3=C(Cl)C(=O)c4ncccc4C3=O)cc2C(F)(F)F)CC1 | 89% |
| N#Cc1c(NCc2ccccc2I)sc2c1CCCCC2 | 105% |
| COc1ccc(C(=O)Cn2c(C(=O)c3ccccc3)nc3ccccc32)cc1 | 64.2% |
| CCN(CC)CCCC(C)Nc1cc(O)cc2cccnc12 (stereo not given) | 135% |
| Cc1cc2nc3c4cccc(O)c4n(CCN(C)C)c3nc2cc1C | 54.2% |
| C[C@H](c1nc2ccc(N)cc2[nH]1)[C@H]1CC[C@H]2[C@@H]3CCC4=CC(=O)CC[C@]4(C)[C@H]3CC[C@]12C | 106% |
| O=[N+]([O-])CC(c1ccccc1F)c1c[nH]c2ccccc12 (stereo not given) | 57% |
| Cc1ccc(-c2csc(NC(=O)CSc3nc(-c4ccccc4)cc(=O)[nH]3)n2)cc1 | 89.4% |
| COCc1cnccc1NC1CCCCCC1 | 107% |
| CCOc1ccc(Nc2nc(-c3ccc4c(c3)NC(=O)CO4)cs2)cc1 | 81.3% |
| OC(c1ccc(F)c(C(F)(F)F)c1)c1cnccc1NC1CCCCC1 (stereo not given) | 89.6% |
| O=C1Nc2cc(-c3ccc(NC(=O)c4ccccc4)cc3)ccc2/C1=C/c1ccc[nH]1 | 102% |
| CC1(C)NCCC[C@]2(C)[C@H]3CC(=O)[C@H]4[C@@H]5C[C@](C)(CO)CC[C@]5(C)CC[C@@]4(C)[C@]3(C)CC[C@@H]12 | 99.5% |
| COc1ccc(CCn2cncc2-c2c[nH]c3ccccc23)cc1 | 88.6% |

| Compound | growth |
| --- | --- |
| Cc1nn(-c2ccccc2)c(Oc2c(Cl)cccc2Cl)c1/C=N/N=c1\sc2ccccc2n1C | 80% |
| Cc1ccc(/C=N/NC(=O)CSc2nc3ccccc3c(=O)n2Cc2ccc(S(N)(=O)=O)cc2)cc1 | 94% |
| CCNC(=O)Oc1ccc(/C(=C(\C)c2ccccc2)c2ccc(OCCN(CC)CC)cc2)cc1 | 97.6% |
| CN1C(=O)NC(c2ccc3c(c2)OCO3)C=C1c1ccccc1 (stereo not given) | 100% |
| C#CCNC(=O)[C@H](Cc1ccccc1)NC(=O)[C@]12CC[C@@H](C(=C)C)[C@@H]1[C@H]1CC[C@@H]3[C@@]4(C)CCC(=O)C(C)(C)[C@@H]4CC[C@@]3(C)[C@]1(C)CC2 | 86.8% |
| CN1CCN(CCNc2nccc(-c3c(-c4cccc(O)c4)nc4sccn34)n2)S1(=O)=O | -24.9% (active) |
| CC1(C)c2[nH]c3ccccc3c2C[C@]2(C)[C@H]3C(=O)C=C4[C@@H]5C[C@@](C)(C(N)=O)CC[C@]5(C)CC[C@@]4(C)[C@]3(C)CC[C@@H]12 | 81.8% |
| COc1ccc(-c2nc([C@@H](C)Sc3nc(N)cc(N)n3)c(C)s2)cc1OCCN1CCOCC1 | 104% |
| Oc1ccc(OCCOc2ccc(O)cc2)cc1 | 81.8% |
| C=C(C)[C@@H]1CC[C@]2(C(=O)N[C@H](CO)Cc3ccccc3)CC[C@]3(C)[C@H](CC[C@@H]4[C@@]5(C)CCCNC(C)(C)[C@@H]5CC[C@]43C)[C@@H]12 | -92.5% (active) |
| COc1ccc(NC(N)=NCCCOc2ccc(F)cc2)cc1 | 93.7% |
| O=C1Nc2cc(-c3ccc(NS(=O)(=O)c4ccccc4)cc3)ccc2/C1=C/c1ccc[nH]1 | 112% |
| CCCCCN1C=C/C(=C\C(=O)N(C)c2ccc(OC(F)(F)F)cc2)c2ccccc21 | 101% |
| CCN(CC)CC[n+]1cc2cc(OC)c(OC)cc2c2ccc3cc4c(cc3c21)OCO4 | 14.8% |
| C=C1C(=O)O[C@H]2[C@H]1CC/C(C(=O)NCCCCCNC(=O)/C1=C/CC[C@@]3(C)O[C@H]3[C@H]3OC(=O)C(=C)[C@@H]3CC1)=C\CC[C@@]1(C)O[C@@H]21 | 107% |
| NC(=O)Nc1ccc(-n2cnc3cc(-c4ccc(O)cc4)ccc32)cc1 | 116% |
| CCc1ccc(CNc2ccc(N3CCOCC3)c(C(=O)O)c2)cc1 | 82.7% |
| COc1cc(-c2n/c(=C\c3c(O)[nH]c4ccc(Cl)cc34)cc3c2=Nc2ccccc2-3)ccc1F | 67.8% |
| O=C1OC(Cc2ccccc2)C1c1ccccc1 (stereo not given) | 102% |
| [O-][n+]1c(Cl)cc(Cl)c2ccccc21 | 123% |
